Our source for the outcome values is PubChem BioAssay AID602391 (National Center for Advancing Translational Sciences (NCATS), 2012).

Some of the results follow. Records with an inconclusive call do not appear. The source made the active and inactive calls. Calls follow the shape of the dose curve; as a rule, active = well fitted inhibition curve with a large enough effect; inconclusive = small, poorly fitted or top-dose-only effect; inactive = flat fitted curve, though single readings scatter.

The assay can be described thus: qHTS Assay for Inhibitors of Bacillus subtilis Sfp phosphopantetheinyl transferase (PPTase): SAR in hGST A1-1. As to conditions: hGST A1-1 enzyme activity counter-screen; series mostly up to 114 µM. An excerpt: The covalent attachment of a phosphopantetheinyl (4'-PP) arm to a variety of synthases and other proteins is a key posttranslational protein modification. The 4'-PP is installed on the proteins post-translationally from coenzyme A (CoA) on a conserved serine residue by action of phosphopantetheinyl transferase (PPTase) enzymes. Phosphopantetheinylation is essential for synthase activity, and removal of the PPTase gene precludes natural product synthesis in microorganisms, or in the case of fatty acid biosynthesis, renders the organism unviable. PPTase enzymes belong to a distinct structural superfamily. Within bacteria, these enzymes are grouped into two classes based upon primary structure, the AcpS-Type and Sfp-Type PPTases. […]
In search of small molecule Sfp-PPTase inhibitors, a fluorescence quenching assay was developed for detection of Bacillus subtilis Sfp-PPTase enzymatic activity in a miniaturized high-throughput format. […]
This assay sought to assess the promiscuity of test articles with an unrelated target enzyme. The appropriate target for this work was determined to be human glutathione-S-transferase, an enzyme responsible for detoxifying modifying electrophilic xenobiotics to enhance their excretion. […]
Regarding `Cc1cc(C)nc(NC(=S)N2CCN(c3ccc(Cl)cc3C(F)(F)F)CC2)c1`, the call was inactive. To `COc1ccnc(NC(=S)N2CCN(c3ncc(C(F)(F)F)cc3Cl)CC2)c1` belongs “inactive”.
